High-throughput results: PubChem BioAssay, several laboratories
An excerpt weighted towards active compounds, which were near 2.8% of everything screened.
IDE cell inh: human IDE inhibitors in live cells, primary screen, fluorescence polarization, HEK cells, FAbetaB substrate | Insulin-degrading enzyme (Homo sapiens), P14735 | FAbetaB cleavage | inhibition, % at 5.59 µM | 320,000 compounds, 0.41% hits;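 active means percent inhibition above the average of all tested compounds plus 3 SD, set per screening campaign, cut at about 16% in these data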;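 further: IDE supplied by intact live HEK cells; FP after avidin binding of uncleaved biotin substrate so inhibition keeps polarization high; 0% = DMSO wells and 100% = 60 µM reference IDE inhibitor Ii1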
PP1 inh: PP1-alpha phosphatase inhibitors, primary screen, counter-screen for PP5 inhibitor project, biochemical, fluorescence, OMFP substrate, single point; purified PP1alpha; AID 2235, 2010; Serine/threonine-protein phosphatase PP1-alpha catalytic subunit (Homo sapiens), P62136; inhibition, % at 6.7 µM; 320,000 compounds, 0.9% hits;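 active means inhibition above the mean inhibition of all tested compounds plus 3 SD, computed separately for each screening campaign, cut at about 15% in these data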
Exocytosis inh: LAMP-1 surface exposure blockers, TALL-104 cells – cell-based, flow cytometry, MLPCN library, primary screen | TALL-104 LAMP-1 surface exposure; cells stimulated with thapsigargin and PMA | inhibition, % at 10 µM | 360,000 compounds, 0.66% hits | AID 651702, 2012;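 active means inhibition above about 55%, limit read from the data; inconclusive means no clear call, values can overlap the other calls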
IDE cell activ: human IDE activators in live cells, primary screen, fluorescence polarization, HEK cells, FAbeta-B substrate | activation, % at 5.96 µM | FAbeta-B cleavage; 0% vehicle, 100% cell-free pure enzyme wells | 340,000 compounds, 0.073% hits | AID 493087, 2011 | Insulin-degrading enzyme (Homo sapiens), P14735;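 active means activation above the mean of all tested compounds plus 3 SD, set per screening campaign, cut at about 17% in these data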
SKKanGAS inh: S. pyogenes SKKanGAS growth inhibitors in kanamycin, primary screen, streptokinase expression inhibitor project, SKKanGAS strain, BacTiter-Glo luminescence. 300,000 compounds, 1.3% hits. 6 h. inhibition, % at 7.5 µM. AID 1662, 2009;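 active means mean replicate score, as percent of positive control median, at least 50; inconclusive means mean below 50 but one replicate at or above 50; inactive means mean and every replicate below 50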;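 further: strain carries kanamycin resistance gene driven by streptokinase promoter and grows in 40 µg/ml kanamycin; loss of luminescence reflects streptokinase promoter inhibition or plain growth inhibition; 0% = median of DMSO wells and 100% = positive control at its reference dose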
PP5 inh: PP5 phosphatase inhibitors, primary screen, biochemical, fluorescence. Serine/threonine-protein phosphatase 5 (Homo sapiens), P53041. purified PP5c, OMFP substrate fluorescence. inhibition, % at 6.7 µM. 320,000 compounds, 0.18% hits;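 active means inhibition above the campaign's mean inhibition across all tested compounds plus 3 SD, cut at about 9.5% in these data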;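 further: 0% = DMSO only and 100% = 100 µM cantharidin control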
Target sequence (P53041 whole entry, looked up): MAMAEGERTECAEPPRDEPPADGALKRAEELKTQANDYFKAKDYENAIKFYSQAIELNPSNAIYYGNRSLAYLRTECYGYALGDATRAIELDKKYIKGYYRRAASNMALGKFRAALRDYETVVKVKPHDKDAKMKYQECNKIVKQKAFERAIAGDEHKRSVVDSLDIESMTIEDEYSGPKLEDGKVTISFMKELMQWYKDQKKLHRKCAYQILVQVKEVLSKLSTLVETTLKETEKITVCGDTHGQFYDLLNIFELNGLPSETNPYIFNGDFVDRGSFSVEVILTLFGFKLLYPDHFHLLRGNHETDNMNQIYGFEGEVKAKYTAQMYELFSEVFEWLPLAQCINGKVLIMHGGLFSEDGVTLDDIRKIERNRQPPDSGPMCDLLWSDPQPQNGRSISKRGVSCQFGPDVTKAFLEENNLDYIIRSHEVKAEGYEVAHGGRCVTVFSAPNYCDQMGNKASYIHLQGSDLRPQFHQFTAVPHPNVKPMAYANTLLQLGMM
An asterisk follows results filed as active.

CN(CC(=O)Nc1cccc(F)c1)C(=O)/C=C/c1cn(Cc2ccccc2)nc1-c1cccnc1 was read as IDE cell inh -4.7, PP1 inh -6.8, Exocytosis inh 0.5, IDE cell activ 3.1, SKKanGAS inh -9.3 and PP5 inh 0.8.
`COc1cc(/C=C/c2ccc3cccc(OC)c3n2)c(O)c([N+](=O)[O-])c1` gave IDE cell inh 1.2, PP1 inh 4.0, Exocytosis inh 0.8, IDE cell activ -0.8, SKKanGAS inh 2.3 and PP5 inh -0.1.
Screening COc1ccc(C)cc1NC(=O)C(OC(=O)c1cnc(C)cn1)c1ccccc1 (stereo not given) returned IDE cell inh -0.6, PP1 inh 9.5, Exocytosis inh -1.4, IDE cell activ 4.8, SKKanGAS inh 9.5 and PP5 inh -0.3.
For Cc1ccc(-c2cc(C(=O)O)c3cc(Br)ccc3n2)o1 the results were IDE cell inh -1.4, PP1 inh 2.2, Exocytosis inh 4.2, IDE cell activ -4.7, SKKanGAS inh -0.3 and PP5 inh -1.4.
For CC(=O)Nc1ccc(NC(=O)C(C)Sc2nnc(-c3cccs3)o2)cc1 (stereo not given) the results were IDE cell inh -3.0, PP1 inh 0.5, Exocytosis inh -2.3, IDE cell activ -1.9, SKKanGAS inh -7.8 and PP5 inh -0.8.
COc1ccc(CC(=O)Nc2ccc(/C(C)=N\NC(=O)c3ccc(Br)o3)cc2)cc1 was read as Exocytosis inh 15.7, IDE cell activ 3.5 and SKKanGAS inh 0.5.
For Cc1c2cc(O)c(=O)cc-2oc2cc(O)c(O)cc12 the results were IDE cell inh 8.1, PP1 inh 33.1*, Exocytosis inh -0.9, IDE cell activ -24.0, SKKanGAS inh 16.2 and PP5 inh -13.3.
O=C(CNc1ccccc1)N/N=C/c1ccc2c(c1)OCO2 was read as IDE cell inh 6.0, PP1 inh -0.9, Exocytosis inh -2.3, IDE cell activ 0.1, SKKanGAS inh -5.3 and PP5 inh 3.0.
COc1ccc(C(=O)CSc2[nH]c(=O)cc(C(F)(F)F)c2C#N)cc1 was read as IDE cell inh 1.7, PP1 inh -0.7, Exocytosis inh 2.6, IDE cell activ 1.2, SKKanGAS inh 65.7* and PP5 inh 0.5.
`CC[n+]1c(/C=C2\Sc3ccccc3N2C)ccc2cccc(C)c21` gave Exocytosis inh 67.5*, IDE cell activ -81.6 and SKKanGAS inh 68.8*.
For S=c1[nH]cnc2scc(-c3ccc(Cl)cc3)c12 the results were IDE cell inh 2.7, PP1 inh 1.7, Exocytosis inh -6.3, SKKanGAS inh 76.1* and PP5 inh 0.2.
Nc1ccc(-c2nc3ccc(N)cc3[nH]2)cc1 was read as IDE cell inh 1.2, PP1 inh -1.7, Exocytosis inh -0.1, IDE cell activ 2.6, SKKanGAS inh -4.4 and PP5 inh -1.1.
For COc1ccc(C(=O)NC(=S)NCCc2ccccc2)cc1 the results were IDE cell inh -3.0, PP1 inh 1.4, Exocytosis inh 1.0, IDE cell activ 2.5, SKKanGAS inh -5.9 and PP5 inh 1.8.
`O=c1c2ccccc2n(Cc2ccc(Cl)cc2)c(=O)n1Cc1ccco1` gave IDE cell inh 3.9, PP1 inh -0.9, Exocytosis inh 3.2, IDE cell activ 1.9, SKKanGAS inh 12.9 and PP5 inh 1.4.
`C[C@@H]1CC=C[C@H]2[C@H]1C(=O)N(Cc1ccccc1)[C@H]2c1ccc2ccccc2c1` gave IDE cell inh -0.6, PP1 inh -0.3, Exocytosis inh 3.1, IDE cell activ 0.8, SKKanGAS inh 43.7 and PP5 inh -0.7.
`COc1cccc(/C=N/NC(=S)NC2CC3CCC2C3)c1OC` (stereo not given) gave IDE cell inh 12.4, PP1 inh -7.5, Exocytosis inh -14.8, IDE cell activ -16.2, SKKanGAS inh 3.5 and PP5 inh 0.7.
For O=C(NCc1ccccn1)Nc1cc(Cl)cc(Cl)c1 the results were IDE cell inh 3.5, PP1 inh -2.8, Exocytosis inh -0.3, IDE cell activ 0.0, SKKanGAS inh 76.9* and PP5 inh -0.2.
